Test results from PubChem BioAssay (NCATS).
Results filed as inconclusive are left out. A number with no mark means an inactive call. Calls of active or inactive are those of the source. Calls follow the shape of the dose curve; as a rule, active = well fitted cell-killing curve with a large enough effect; inconclusive = small, poorly fitted or top-dose-only effect; inactive = flat fitted curve, though single readings scatter.

Assay: qHTS of pediatric cancer cell lines to identify multiple opportunities for drug repurposing: Confirmatory screen for SK-N-SH cells (AID 1347129);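 also: cells exposed to compound for 48 h before viability read; nearly all actives have a fitted effect of over 60% in size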
Settings: SK-N-SH neuroblastoma cell viability; series mostly up to 46.1 µM; activity change, negative = cytotoxic: at the top concentration
From the text: Drug repurposing or repositioning has been offered as a strategy for drug development in oncology programs. This approach has special potential for childhood cancers and other rare or orphan diseases, where the expected return on new drug development has been a disincentive to pharmaceuticals.
In this project we exploit the poly-pharmacology of drugs to discover new indications via phenotypic screening of a panel of 19 well-characterized cell lines derived from solid tumors seen in children and adolescents. The goal is to identify approved drugs with previously unrecognized anticancer properties that has the potential to reveal new mechanisms and biological processes involved in carcinogenesis or drug resistance. We employed a titration-based paradigm (quantitative high-throughput screening or qHTS), where all compounds were tested at multiple concentrations for their effect on cell viability. Concentration-response curves (CRCs) were derived directly from the primary screen, and both potency and efficacy values were used to identify compounds with robust bioactivity profiles. We screened the NIH Chemical Genomics Center (NCGC) Pharmaceutical Collection (NPC) and Mechanism Interrogation Plate (MIPE) small molecule collections of approved and investigational compounds against these cell lines; and measured metabolically active cells after 48 hours of compound treatment as a proxy for cell viability.
Assay Submitter: Nathalia J. Martinez, National Center for Advancing Translational Sciences, National Institutes of Health, Rockville, MD, USA; email: natalia.martinez@nih.gov
[1] Shen, M et al. Quantitative high-throughput phenotypic screening of pediatric cancer cell lines identifies multiple opportunities for drug repurposing. Oncotarget 2017 Dec 19;9(4):4758-4772. PMID 29435139.
The cells were obtained from University of North Carolina (UNC), Pediatric Preclinical Testing Program (PPT), and Coriell Institute (CI).
qHTS cell viability assay:
Cells were assayed in growth media at a density of 500-1,000 cells/well. Five microliters of cells were dispensed into 1,536-well, white, solid-bottom, TC-treated plates (Greiner Bio One) using a multidrop dispenser and incubated at 37 degrees C, 5% CO2, under a humidified atmosphere for 5 hours. Twenty-three nanoliters of compounds and controls (neutral control DMSO or positive control bortezomib at final concentration of 2.3 µM) were subsequently transferred by Kalypsys pintool. For primary screens, the MIPE collection was tested at 11-point dilutions (final concentrations range from 0.78 nM to 46 µM) and the NPC collection at 8-point dilutions (final concentrations range from 0.59 nM to 46 µM). Compounds tested in follow-up screens were assayed at 11-point dilutions. Cells were incubated for 48 hours, followed by addition of 3 µL of CellTiter-Glo (Promega). After a 15 min incubation at room temperature, samples were analyzed for luminescence intensity using a ViewLux High-throughput CCD imager equipped with clear filters.
Potency is read from the fitted curve at half-maximal effect.

SMILES | activity change, negative = cytotoxic | Potency
Clc1ccc2nsnc2c1NC1=NCCN1 | -0.721% | 
CC[C@@]1(O)C(=O)OCc2c1cc1n(c2=O)Cc2cc3c(CN(C)C)c(O)ccc3nc2-1 |  | 6.62 µM (active)
Clc1ccc(C(c2ccccc2Cl)C(Cl)Cl)cc1 (stereo unspecified) | 3.87% | 
CC(CCc1ccc(O)cc1)NCCc1ccc(O)c(O)c1 (stereo unspecified) | -1.53% | 
CCCCc1oc2ccccc2c1C(=O)c1cc(I)c(OCCN(CC)CC)c(I)c1 |  | 56.2 µM (active)
COc1cc2c(c(OC)c1OC)-c1ccc(OC)c(=O)cc1[C@@H](NC(C)=O)CC2 | 10.8% [at 369 µM] | 
NC12CC3CC(CC(C3)C1)C2 | 3.14% | 
CN(Cc1cnc2nc(N)nc(N)c2n1)c1ccc(C(=O)N[C@@H](CCC(=O)O)C(=O)O)cc1 | -6.69% | 
CC(C)NCC(O)c1ccc(O)c(O)c1 (stereo unspecified) | -18.1% | 
CN1CCN(CCCN2c3ccccc3Sc3ccc(Cl)cc32)CC1 |  | 20.9 µM (active)
CCC1(c2ccccc2)C(=O)NCNC1=O | 2.83% | 
CC(C)C(=O)Nc1ccc([N+](=O)[O-])c(C(F)(F)F)c1 | -6.9% | 
O=C(Nc1ccc([N+](=O)[O-])cc1Cl)c1cc(Cl)ccc1O |  | 3.23 µM (active)
CS(=O)(=O)CCNCc1ccc(-c2ccc3ncnc(Nc4ccc(OCc5cccc(F)c5)c(Cl)c4)c3c2)o1 |  | 23.5 µM (active)
O=C1c2c(O)ccc(O)c2C(=O)c2c(NCCNCCO)ccc(NCCNCCO)c21 |  | 0.526 µM (active)
CC(C)Cc1ccc(C(C)C(=O)O)cc1 (stereo unspecified) | -7.93% | 
